Test [1] in a line: AP1 Signaling Pathway (AID 357).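 Also: ME-180 reporter cells stimulated with EGF at its EC50 level; % is scaled to controls: 0 for no effect and ±100 for the full control effect.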 The conditions noted are these: ME-180 AP-1-bla reporter, EGF-induced, beta-lactamase ratio, 5 h. In short, it runs like this:
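Read-out was the 460nm/530nm emission ratio (excitation 405nm) after CCF4 loading for 2.5 hours at room temperature. Cells carried an AP-1-driven beta-lactamase reporter, were stimulated with EC50 EGF plus compound for 5 hours, and AC50 values came from titrations.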

Test [2] concerns the target Cytochrome P450 1A2 (Homo sapiens) (UniProt P05177). Nature of the test: p450-cyp1a2 (AID 410; calls by dose curve; also: potency is read from the fitted curve at half-maximal effect;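 as to activity change, negative = inhibition: -100% = full effect of reference inhibitor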). The essentials:
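Read-out is luminescence from luciferin produced by CYP1A2 demethylation of Luciferin-ME (100uM, at Km). Detection reagent stopped the 60 min NADPH-dependent reaction; signals were normalized to 57 uM furafylline.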

Test [3] in a line: NFAT Signaling Pathway (AID 444).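 Also: carbachol stimulus at about its EC50 of 1 µM final; % is scaled to controls: 0 for no effect and ±100 for the full control effect.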 The following applies: Jurkat NFAT-bla M1, carbachol, beta-lactamase ratio, 5 h. In short, it runs like this: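 Jurkat cells with NFAT-driven β-lactamase reporter and co-expressed M1 receptor, stimulated with carbachol (final 1 uM, ~EC50), compound titration, 5 h at 37 °C. CCF4 loaded 1 h at RT; 460/530 nm ratio gave %activity and AC50.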
The nature of test [4]: Stat Signaling Pathway (AID 446).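 Also: ME-180 cervical cancer cells given 40 pM IL-6 alongside compound; SIE-controlled beta-lactamase reporter measured as 460/530 nm FRET emission ratio; % is scaled to controls: 0 for no effect and ±100 for the full control effect.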 The conditions noted are these: ME-180 (cervical carcinoma) SIE beta-lactamase reporter, IL-6 stimulated, 5 h. In short, it runs like this:
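Compound effects on IL-6-induced STAT reporter activity were measured in ME-180 cells. After overnight culture, cells were co-treated with 40 pM IL-6 for 5 hrs before beta-lactamase substrate loading at room temperature.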

Test [5] deals with Glucocorticoid receptor (Homo sapiens) (UniProt P04150). Kind of test: GR-GFP Redistribution (AID 450;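 active = compounds whose dose series gives a full or clear partial fitted curve of increased nuclear translocation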; also: potency is read from the fitted curve at half-maximal effect). The following applies: U2OS GR-GFP nuclear translocation, laser cytometry, 2 h.
Chain of Glucocorticoid receptor (Homo sapiens) (P04150 whole entry, looked up): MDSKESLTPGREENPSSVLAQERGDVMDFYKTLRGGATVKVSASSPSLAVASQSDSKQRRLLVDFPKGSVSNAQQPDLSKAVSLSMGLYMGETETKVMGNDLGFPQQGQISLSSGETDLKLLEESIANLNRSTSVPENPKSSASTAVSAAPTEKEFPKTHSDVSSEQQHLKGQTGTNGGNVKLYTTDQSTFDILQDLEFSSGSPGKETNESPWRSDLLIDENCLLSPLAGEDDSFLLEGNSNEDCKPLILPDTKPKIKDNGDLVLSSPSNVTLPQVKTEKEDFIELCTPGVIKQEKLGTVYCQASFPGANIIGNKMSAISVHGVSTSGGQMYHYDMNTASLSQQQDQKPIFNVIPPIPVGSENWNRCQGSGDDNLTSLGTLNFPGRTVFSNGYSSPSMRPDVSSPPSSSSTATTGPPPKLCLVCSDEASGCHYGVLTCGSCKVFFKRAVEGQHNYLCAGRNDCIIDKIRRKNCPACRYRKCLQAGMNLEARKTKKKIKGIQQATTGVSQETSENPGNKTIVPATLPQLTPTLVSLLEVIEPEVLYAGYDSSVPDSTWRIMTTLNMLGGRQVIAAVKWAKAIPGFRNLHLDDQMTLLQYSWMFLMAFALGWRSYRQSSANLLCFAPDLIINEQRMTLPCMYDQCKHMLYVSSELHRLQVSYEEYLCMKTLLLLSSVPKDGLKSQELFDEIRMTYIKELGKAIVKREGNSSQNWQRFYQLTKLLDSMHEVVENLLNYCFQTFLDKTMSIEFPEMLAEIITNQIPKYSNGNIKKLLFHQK
For test [6] the target is unchanged. Kind of test: GR-EFC Redistribution (AID 451; calls by dose curve; also: potency is read from the fitted curve at half-maximal effect). The following applies: CHO-K1 GR-EFC translocation, beta-gal luminescence, 2 h. In short, it runs like this:
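CHO-K1 cells expressing nuclear EA and GR-ED fragments of b-gal; compounds titrated up to 46 uM final, 2 h at 37 C. GR nuclear translocation read as complemented b-gal luminescence after 1 h RT detection.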

The target in test [7] is Mitogen-activated protein kinase 10 (Mus musculus) (UniProt Q61831). Kind of test: JNK3 AlphaScreen Assay (AID 530).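 Also: kinase came from lysate of stimulated human HepG2 cells; signal reports phosphorylation of biotinylated GST-cJun 1-79 at Ser73 with 10 µM ATP; % is scaled to controls: 0 for no effect and ±100 for the full control effect.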 In short, it runs like this:
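HepG2 lysate (IL-1b/TNFa pre-activated) + biotin-GST-cJun 1-79 + anti-pSer73 cJun; cpd titration, 15 min RT; ATP 10 uM start; Tris pH 7.6, MgCl2, DTT, vanadate; beads in EDTA buffer; AlphaScreen.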
In general terms: Alpha assays give light when donor and acceptor beads are brought close together.

Test [8] deals with 3',5'-cyclic-AMP phosphodiesterase 4B (Homo sapiens) (UniProt Q07343). Nature of the test: qHTS Assay for Inhibitors of PDE-IV (AID 607; active = well fitted activation curve with a large enough effect in the main read-out, with a control signal flat, not every such curve was filed as active; also: % of control where 0% means no effect). The essentials:
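ACTOne HEK293 cells carry a modified cAMP-gated CNG channel and express endogenous PDE4; plated 1000 cells/well, compounds up to 22.9 uM final. Membrane-potential dye fluorescence (ex 535/em 590) was read; parental cells received 10 uM forskolin + 100 uM RO 20-1724.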

Test [9] has as its target Cytochrome P450 2C9 (Homo sapiens) (UniProt P11712). Kind of test: qHTS Assay for Inhibitors and Substrates of Cytochrome P450 2C9 (AID 883; active = well fitted curve in the direction sought with a large enough effect; an effect the other way counts as inactive or inconclusive; also: % is scaled to controls: 0 for no effect and ±100 for the full control effect; nearly all actives have a fitted effect of over 60% in size). In short, it runs like this:
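Human CYP2C9 (10nM) with Luciferin-H at 100uM (its KM) in 25mM KPO4; compound preincubated 10 min at 37C, then NADPH regeneration for 60 min at 37C. Luciferin read by luminescence after detection reagent; normalized to 57uM sulphaphenazole as full inhibition.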

The target in test [10] is Lysosomal acid glucosylceramidase (Homo sapiens) (UniProt P04062). Nature of the test: Glucocerebrosidase-p2 (AID 348; in the data active = potency below about 10 µM; also: potency is read from the fitted curve at half-maximal effect). The following applies: purified GBA, blue fluorogenic substrate, 40 min. In short, it runs like this: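 Normal human glucocerebrosidase (0.2 nM) with blue fluorogenic substrate (80 uM final) in citrate/phosphate pH 5.9 with 10mM sodium taurocholate, 0.01% tween-20; 40 min RT, NaOH/glycine stop; fluorescence Ex 365/Em 440; AC50 from a titration from 0.6 nM upwards.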
Chain of Lysosomal acid glucosylceramidase (Homo sapiens) (P04062 whole entry, looked up): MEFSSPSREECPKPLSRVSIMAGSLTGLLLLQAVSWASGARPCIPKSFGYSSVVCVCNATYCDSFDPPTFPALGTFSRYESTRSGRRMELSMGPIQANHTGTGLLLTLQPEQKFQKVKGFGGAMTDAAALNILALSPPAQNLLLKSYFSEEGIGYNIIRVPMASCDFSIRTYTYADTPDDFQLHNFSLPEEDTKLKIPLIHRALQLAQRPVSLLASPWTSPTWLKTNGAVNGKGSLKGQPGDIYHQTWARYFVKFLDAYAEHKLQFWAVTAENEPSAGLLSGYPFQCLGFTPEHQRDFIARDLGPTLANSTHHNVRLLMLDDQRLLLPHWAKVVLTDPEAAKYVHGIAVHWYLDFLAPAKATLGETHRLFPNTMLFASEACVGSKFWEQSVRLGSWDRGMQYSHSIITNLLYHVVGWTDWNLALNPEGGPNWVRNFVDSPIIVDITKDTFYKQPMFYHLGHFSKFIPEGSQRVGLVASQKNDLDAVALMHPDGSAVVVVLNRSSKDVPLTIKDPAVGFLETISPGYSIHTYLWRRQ

In test [11] the target is Cytochrome P450 3A4 (Homo sapiens) (UniProt P08684). Nature of the test: qHTS Assay for Inhibitors and Substrates of Cytochrome P450 3A4 (AID 884; active = well fitted curve in the direction sought with a large enough effect; an effect the other way counts as inactive or inconclusive; also: potency is read from the fitted curve at half-maximal effect; nearly all actives have a fitted effect of over 50% in size). The essentials:
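Luminescent readout of luciferin produced by CYP3A4 (20 nM) dealkylation of Luciferin-PPXE, 25 uM (its KM). NADPH-driven reaction ran 60 min at RT after 10 min compound preincubation; data scaled to 57 uM ketoconazole as 100% inhibition.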

For test [12] the target is unchanged. Kind of test: qHTS Assay for Activators of Cytochrome P450 3A4 (AID 885; active = well fitted curve in the direction sought with a large enough effect; an effect the other way counts as inactive or inconclusive; also: nearly all actives have a fitted effect of over 65% in size). The essentials:
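CYP3A4 activity: Luciferin-PPXE O-dealkylation, 25uM substrate, 200mM KPO4, RT throughout. Read-out is luciferase luminescence; higher values reflect activation.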
Background: In qHTS, concentration-response curves come from the screen itself.

In test [13] the target is Cytochrome P450 2C19 (Homo sapiens) (UniProt P33261). Nature of the test: qHTS Assay for Inhibitors and Substrates of Cytochrome P450 2C19 (AID 899; active = well fitted curve in the direction sought with a large enough effect; an effect the other way counts as inactive or inconclusive; also: potency is read from the fitted curve at half-maximal effect; nearly all actives have a fitted effect of over 60% in size). In short, it runs like this: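 5 nM human CYP2C19 with 10uM Luciferin-H EGE (at KM) in 50mM KPO4, compound preincubated 10 min at 37C, then NADPH regeneration for 60 min at 37C. Luciferin read by luminescence after detection reagent; normalized to 57uM ketoconazole as full inhibition.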
Chain of Cytochrome P450 2C19 (Homo sapiens) (P33261 whole entry, looked up): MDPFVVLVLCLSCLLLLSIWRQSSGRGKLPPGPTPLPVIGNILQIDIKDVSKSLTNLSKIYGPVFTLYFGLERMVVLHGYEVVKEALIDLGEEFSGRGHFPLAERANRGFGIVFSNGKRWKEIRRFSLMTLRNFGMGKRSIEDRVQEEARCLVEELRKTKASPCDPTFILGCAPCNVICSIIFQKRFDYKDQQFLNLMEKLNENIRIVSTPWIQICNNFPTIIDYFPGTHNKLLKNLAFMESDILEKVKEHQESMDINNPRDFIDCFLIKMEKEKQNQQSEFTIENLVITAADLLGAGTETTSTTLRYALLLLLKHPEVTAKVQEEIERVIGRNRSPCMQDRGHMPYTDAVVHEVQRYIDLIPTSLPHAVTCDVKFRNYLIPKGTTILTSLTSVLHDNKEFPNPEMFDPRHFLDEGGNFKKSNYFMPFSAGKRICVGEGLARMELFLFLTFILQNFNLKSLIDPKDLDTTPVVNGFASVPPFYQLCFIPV

Test [14] deals with ATP-dependent 6-phosphofructokinase (Trypanosoma brucei brucei) (UniProt O15648). Nature of the test: qHTS Assay to Find Inhibitors of T. brucei phosphofructokinase: hit validation (AID 492961; active = well fitted curve in the direction sought with a large enough effect; an effect the other way counts as inactive or inconclusive). In short, it runs like this:
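Compounds titrated; %activity normalized to 0x and 1x enzyme controls, curve-fitted. Readout: ADP-Glo luminescence after 45 min room-temperature reaction of 1.25 nM PFK, 0.1 mM ATP, 0.5 mM F6P, pH 8.0.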

Test [15] can be described thus: qHTS profiling for inhibitors of Plasmodium falciparum proliferation (AID 504749; active = well fitted curve in the direction sought with a large enough effect; an effect the other way counts as inactive or inconclusive; also: nearly all actives have a fitted effect of over 60% in size; also: potency is read from the fitted curve at half-maximal effect;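 as to activity, negative = inhibition: 0% = DMSO vehicle and full inhibition = artemisinin control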). The following applies: P. falciparum in erythrocytes, SYBR Green DNA, 72 h, at 12.8 µM (top of the series). In short, it runs like this: (§1)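 SYBR Green fluorescence (ex 485 nm, em 535 nm) reports parasite DNA after 72 h compound exposure of infected red cells at 0.3% parasitemia, 2.5% hematocrit; signal normalized to 0.29 uM artemisinin and vehicle wells.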

The subject of the next test is ATS189. Described as above. The following applies: P. falciparum in erythrocytes, SYBR Green DNA, 72 h; series mostly up to 28.7 µM. The essentials:
as §1

Another test deals with CP192. The test is described as above. The following applies: P. falciparum in erythrocytes, SYBR Green DNA, 72 h; series mostly up to 28.7 µM. In short, it runs like this:
as §1

A further test relates to W2. The test is described as above. The conditions noted are these: P. falciparum in erythrocytes, SYBR Green DNA, 72 h; series mostly up to 28.7 µM. In short, it runs like this: as §1
[16] abbreviates: at 7.69 µM (top of the series) unless noted.

Unmarked numbers belong to inactive results. Results filed as inconclusive are left out. Activity calls are given as the source filed them. Unless noted, calls follow the shape of the dose curve; as a rule, active = well fitted curve in either direction with a large enough effect (not every such curve was filed as active); inconclusive = small, poorly fitted or top-dose-only effect, or another doubt; inactive = flat fitted curve, though single readings scatter.

Chain of 3',5'-cyclic-AMP phosphodiesterase 4B (Homo sapiens) (Q07343 whole entry, looked up): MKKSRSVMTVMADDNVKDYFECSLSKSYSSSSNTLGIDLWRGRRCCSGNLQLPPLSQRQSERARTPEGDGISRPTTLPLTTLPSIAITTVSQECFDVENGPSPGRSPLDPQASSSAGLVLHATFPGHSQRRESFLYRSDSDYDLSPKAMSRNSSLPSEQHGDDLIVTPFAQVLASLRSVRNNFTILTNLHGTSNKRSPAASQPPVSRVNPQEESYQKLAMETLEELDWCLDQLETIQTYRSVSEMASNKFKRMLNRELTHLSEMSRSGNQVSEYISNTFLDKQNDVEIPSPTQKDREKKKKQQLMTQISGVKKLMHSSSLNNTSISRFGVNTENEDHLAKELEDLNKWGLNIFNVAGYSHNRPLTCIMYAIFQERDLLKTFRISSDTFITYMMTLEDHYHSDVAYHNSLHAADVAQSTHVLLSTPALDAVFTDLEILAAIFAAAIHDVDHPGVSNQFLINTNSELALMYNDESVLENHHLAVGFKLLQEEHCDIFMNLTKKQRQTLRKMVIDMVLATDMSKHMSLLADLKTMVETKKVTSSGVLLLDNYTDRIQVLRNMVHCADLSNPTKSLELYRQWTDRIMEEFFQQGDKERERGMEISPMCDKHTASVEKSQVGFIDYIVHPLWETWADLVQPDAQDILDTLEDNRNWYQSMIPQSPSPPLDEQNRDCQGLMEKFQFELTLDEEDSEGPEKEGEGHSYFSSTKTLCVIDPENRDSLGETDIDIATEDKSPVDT
Chain of Cytochrome P450 1A2 (Homo sapiens) (P05177 whole entry, looked up): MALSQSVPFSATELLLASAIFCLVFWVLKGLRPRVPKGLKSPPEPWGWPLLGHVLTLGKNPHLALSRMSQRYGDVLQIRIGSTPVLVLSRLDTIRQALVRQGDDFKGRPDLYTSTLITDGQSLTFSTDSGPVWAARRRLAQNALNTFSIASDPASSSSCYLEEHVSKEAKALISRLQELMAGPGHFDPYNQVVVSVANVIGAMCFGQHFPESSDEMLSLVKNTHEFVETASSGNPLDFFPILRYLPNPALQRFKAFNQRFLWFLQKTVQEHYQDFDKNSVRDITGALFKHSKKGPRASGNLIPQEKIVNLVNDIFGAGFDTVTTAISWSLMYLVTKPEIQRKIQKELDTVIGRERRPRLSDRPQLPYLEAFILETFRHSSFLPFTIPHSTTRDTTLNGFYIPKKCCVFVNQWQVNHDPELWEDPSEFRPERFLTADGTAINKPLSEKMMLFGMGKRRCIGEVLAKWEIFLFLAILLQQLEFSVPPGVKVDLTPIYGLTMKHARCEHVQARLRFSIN
Chain of Cytochrome P450 3A4 (Homo sapiens) (P08684 whole entry, looked up): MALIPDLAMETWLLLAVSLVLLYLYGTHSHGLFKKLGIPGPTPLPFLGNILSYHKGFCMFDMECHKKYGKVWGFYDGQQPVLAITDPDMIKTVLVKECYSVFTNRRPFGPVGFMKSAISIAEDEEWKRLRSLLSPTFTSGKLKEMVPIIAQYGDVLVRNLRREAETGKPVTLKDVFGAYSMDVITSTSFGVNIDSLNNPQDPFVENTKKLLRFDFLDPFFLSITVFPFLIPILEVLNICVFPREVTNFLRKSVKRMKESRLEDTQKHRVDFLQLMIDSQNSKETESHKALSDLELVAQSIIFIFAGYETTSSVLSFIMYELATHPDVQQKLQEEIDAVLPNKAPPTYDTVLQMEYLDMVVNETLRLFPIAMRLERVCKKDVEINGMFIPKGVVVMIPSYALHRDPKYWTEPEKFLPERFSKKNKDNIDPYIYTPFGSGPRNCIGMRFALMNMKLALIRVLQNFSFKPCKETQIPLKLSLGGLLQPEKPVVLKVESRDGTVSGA
Chain of ATP-dependent 6-phosphofructokinase (Trypanosoma brucei brucei) (O15648 whole entry, looked up): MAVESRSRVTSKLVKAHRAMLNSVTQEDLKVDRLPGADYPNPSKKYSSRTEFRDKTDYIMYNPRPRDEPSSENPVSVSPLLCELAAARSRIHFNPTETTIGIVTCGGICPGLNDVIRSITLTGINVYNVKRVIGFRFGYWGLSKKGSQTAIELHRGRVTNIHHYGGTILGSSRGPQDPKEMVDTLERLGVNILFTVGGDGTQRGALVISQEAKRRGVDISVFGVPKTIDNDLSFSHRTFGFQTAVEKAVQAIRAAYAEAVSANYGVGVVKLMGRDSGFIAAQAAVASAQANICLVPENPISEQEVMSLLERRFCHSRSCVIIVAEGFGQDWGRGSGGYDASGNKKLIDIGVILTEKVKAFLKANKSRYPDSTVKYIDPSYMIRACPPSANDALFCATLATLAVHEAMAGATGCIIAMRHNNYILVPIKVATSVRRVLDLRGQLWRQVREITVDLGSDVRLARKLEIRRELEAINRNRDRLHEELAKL
Chain of Cytochrome P450 2C9 (Homo sapiens) (P11712 whole entry, looked up): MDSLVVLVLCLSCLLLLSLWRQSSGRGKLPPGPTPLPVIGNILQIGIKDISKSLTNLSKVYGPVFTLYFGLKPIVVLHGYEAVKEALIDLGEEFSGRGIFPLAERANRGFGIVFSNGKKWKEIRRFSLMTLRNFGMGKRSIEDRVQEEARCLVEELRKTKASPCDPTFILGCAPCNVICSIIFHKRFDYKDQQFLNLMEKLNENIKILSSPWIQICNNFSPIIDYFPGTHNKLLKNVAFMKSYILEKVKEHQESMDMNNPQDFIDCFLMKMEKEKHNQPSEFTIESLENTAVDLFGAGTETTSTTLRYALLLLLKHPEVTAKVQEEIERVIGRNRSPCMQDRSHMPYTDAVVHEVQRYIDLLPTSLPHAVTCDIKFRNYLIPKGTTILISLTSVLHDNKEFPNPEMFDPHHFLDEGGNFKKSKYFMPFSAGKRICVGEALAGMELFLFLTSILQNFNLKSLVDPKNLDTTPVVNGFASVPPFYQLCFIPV

In the case of `N=c1ccn2c(n1)O[C@@H]1[C@@H](O)[C@H](CO)O[C@H]12`, the activity change, negative = inhibition in test [1] (setting [16]) was -4.43% [at 38 µM]; in [3] (setting [16]), -5.26% [at 38 µM]. Besides, the Potency entry in [2], in test [7], in [8] and in [9] was “inactive” throughout. For the same compound, the activity, negative = inhibition in test [4] (setting [16]) was 0.604% [at 38 µM]. Further, the Potency in [5] and in test [6] was above 46 µM throughout.
Regarding `Cc1cc(O)c(C(C)C)cc1C1(c2cc(C(C)C)c(O)cc2C)OC(=O)c2ccccc21`, the Potency is above 11.4 µM in test [10]; above 46 µM in test [5]; above 9.22 µM in test [6]; 1.58 µM (active) in [11]; 3.16 µM (active) in [13]. Also, the Potency result in test [7], in test [8] and in test [12] was “inactive” each time.
Turning to `C[C@H](CN(C)C)C(=O)c1ccccc1C(=O)O`, the activity change, negative = inhibition in test [1] (setting [16]) was -1.25%; in [3] (setting [16]) it was -1.83%. Besides, the Potency result in [2], in [7] and in test [8] was “inactive” each time. Further, in [4] (setting [16]), the activity, negative = inhibition was 14.8%. The figures for the Potency in [5] and in test [6] were above 46 µM and above 9.22 µM, respectively.
As to `O=C(O)c1ccccc1/C=N\N=C1c2ccccc2-c2ccccc21`, the results for the activity change, negative = inhibition in [1] (setting [16]) and in [3] (setting [16]) were 20.6% and 7.67%, respectively. Moreover, the Potency in test [2] was 0.316 µM (active); in [5], above 46 µM; in test [6] it was above 9.22 µM. The activity, negative = inhibition in test [4] (setting [16]) was -13.9%. The Potency entry in [7] and in test [8] was “inactive” each time.
Turning to `Cc1nnc(SCC2=C(C(=O)O)N3C(=O)[C@@H](NC(=O)Cn4cnnn4)[C@@H]3SC2)s1`, the activity change, negative = inhibition in test [1] (at 17.2 µM (top of the series)) is 3.67%; in test [1] (at 38 µM (top of the series)), 2.44%; in [3] (at 17.2 µM (top of the series)), 2.74%; in test [3] (at 38 µM (top of the series)) it was -2.96%. The Potency entry in test [2], in [7], in test [8] and in test [12] was “inactive” each time. Further, the activity, negative = inhibition was 8.89% in [4] (at 17.2 µM (top of the series)) and -5.18% in [4] (at 38 µM (top of the series)).
In the case of `O=C(C[n+]1ccc2ccccc2c1)c1ccc2ccc3ccccc3c2c1`, the activity change, negative = inhibition was 0.901% in test [1] (setting [16]) and -15.5% in [3] (setting [16]). Also, the Potency in [2] is 2.51 µM (active); in test [5], above 46 µM; in [6] it was above 9.22 µM. The activity, negative = inhibition in test [4] (setting [16]) is 0.433%. For the same compound, the Potency entry in test [7] and in [8] was “inactive” each time.
As to `COc1cc2nc(N(C)CCCNC(=O)[C@@H]3CCCO3)nc(N)c2cc1OC`, the results for the activity change, negative = inhibition in test [1] (setting [16]) and in test [3] (setting [16]) were 7.7% [at 17.2 µM] and -29.6% [at 17.2 µM], respectively. The Potency entry (in test [2]; in test [7]; in test [8]; in the test with ATS189; with CP192; in the test with W2) was “inactive” in each case. In addition, the activity, negative = inhibition in test [4] (setting [16]) was 2.71% [at 17.2 µM]; in [15] (parasite line A) it was 3.61%; in test [15] (parasite line B) it was 7.55%. Besides, the Potency in test [5] and in test [6] was above 20.6 µM throughout. The compound was classed as inactive in [14].
In the case of `O=C1CC[C@H](NC(=O)c2ccccc2)C(=O)N1`, the values for the activity change, negative = inhibition in test [1] (setting [16]) and in test [3] (setting [16]) were 5.12% and 4.46%, respectively. The Potency result in test [2], in [7] and in test [8] was “inactive” in each case. Further, in [4] (setting [16]), the activity, negative = inhibition was 2.96%. The Potency in test [5] was above 46 µM; in test [6], above 9.22 µM.
Take `C(=C/c1ccccc1)/CN1CCN(C(c2ccccc2)c2ccccc2)CC1`: the figures for the activity change, negative = inhibition in test [1] (at 17.2 µM (top of the series)) and in test [1] (at 38 µM (top of the series)) were -10.7% and -3.02%, respectively. The activity, negative = inhibition in test [4] (at 17.2 µM (top of the series)) is -6.97%; in [4] (at 38 µM (top of the series)), 12.7%; in test [15] (parasite line A), 1.36%. Also, the Potency result (in [7]; in test [8]; with ATS189; with CP192) was “inactive” in each case. In addition, the call in test [14] was inactive. Further, the Potency in the test with W2 was 5.1 µM (active).
Regarding `C[N+](C)(C)/N=C\c1ccc(O)c(O)c1`, the activity change, negative = inhibition in test [1] (setting [16]) was 4.59%; in [3] (setting [16]), 8.29%. The Potency in test [2] was 10 µM (active); in [5], above 46 µM; in [6], above 9.22 µM. The activity, negative = inhibition in [4] (setting [16]) was 3.02%. Further, the Potency result in [7] and in [8] was “inactive” throughout.
On to `COc1cc(N=Nc2cccc(S(N)(=O)=O)c2)c2ccccc2c1N`, for which the values for the Potency in test [10], in test [5] and in test [6] were above 11.4 µM, above 46 µM and above 9.22 µM, respectively. In addition, the Potency entry in [7] and in test [8] was “inactive” each time.
Take `NC(=O)c1ncn([C@@H]2O[C@@H](CO)[C@@H](O)[C@H]2O)n1`: the activity change, negative = inhibition in test [1] (setting [16]) was 18.3% [at 38 µM]; in [3] (setting [16]), 17% [at 38 µM]. Besides, the Potency result in test [2], in test [7] and in test [8] was “inactive” throughout. For the same compound, the activity, negative = inhibition in [4] (setting [16]) was -14.5% [at 38 µM]. The Potency in [5] and in test [6] was above 46 µM each time.

Values taken from PubChem BioAssay (NCATS).
